Out of some 1,300 compounds screened, about 330 (25%) were called active. The rule behind the calls is not given here. A selection follows. Entries with a potency or affinity are not part of this list.

The experiment is described as follows: growth inhibition of MALME3 cells – cell-based, CellTiter-Glo, cherry-picked, orthogonal assay for MITF inhibitor project, dose response (AID 493191). As to conditions: MALME3 melanoma viability, CellTiter-Glo luminescence, 24 h; series mostly up to 35 µM. On the technique in general: Cellular ATP, detected with luciferase, serves as a proxy for viable cell number.
On to `CC(=NNC(=S)N1CCN(c2ccccn2)CC1)c1nccs1`, for which the result was inactive.

Take `Oc1c(Cl)cc(Cl)cc1/C=N/Nc1ncc(Br)cn1`: the outcome was inactive.

For `CC(C)(C)C1CCC(OC(=O)CN2CCCCC2)CC1` (configuration not stated), the compound was classed as inactive.

For `Cc1ccc(NC(=O)Nc2ccccc2)nc1`, the call was inactive.

Take `COc1cc(C2C(C#N)=C(N)Oc3cc(N(C)C)ccc32)cc2c1OCO2` (configuration not stated): the compound was called inactive.

In the case of `Cc1ccc(/C=c2/sc3n(c2=O)CCCN=3)o1`, the compound was classed as inactive.

In the case of `O=C(Cn1cc(/C=C\[N+](=O)[O-])c2ccccc21)Nc1ccccc1`, the compound was called inactive.

Regarding `Cc1cc(/C=C2\Sc3ccccc3N2C)cc(C)[n+]1CC1CCCO1` (configuration not stated), the outcome was inactive.

As to `O=C(O)c1cccc(COc2ccccc2Cl)c1`, the outcome was inactive.

Turning to `COc1cc(C(=O)N/N=C(\c2ccccc2)c2ccccn2)cc(OC)c1OC`, the result was inactive.

Consider `Cc1ccc2c(c1)COc1c3ccc(C(=O)O)cc3nn1-2`, for which the result was inactive.

With `COc1cc(/C=N/NS(=O)(=O)c2ccc(C)cc2)ccc1OCc1cccc(C(=O)O)c1`, the compound was called inactive.

Turning to `CCOc1cc(/C=N/Nc2cccc(C(=O)O)c2)ccc1OC(=O)c1ccccc1`, the compound was called inactive.

On to `COc1cc(/C=N/NS(=O)(=O)c2ccc3ccccc3c2)ccc1OCc1ccc(C(=O)O)cc1`, for which the call was inactive.

In the case of `CCOc1cc(/C=C2/NC(=S)NC2=O)ccc1OCc1ccc([N+](=O)[O-])cc1`, the call was inactive.

Consider `Cc1cc(/C(N)=N/OC(=O)c2ccc(Cl)cc2)no1`, for which the compound was classed as inactive.

`CCCCN=C(C)c1c(O)c2ccccc2oc1=O`: the outcome was inactive.

On to `Cc1ccc(/C=N/Nc2ccc(C(=O)O)cc2)s1`, for which the outcome was inactive.

Turning to `CC(C)(C)c1ccc(/C=N/Nc2ccc(C(=O)O)cc2)cc1`, the call was inactive.

Turning to `Cc1csc(NC(=O)Cc2c(F)cccc2Cl)n1`, the result was inactive.

In the case of `Cc1cc(C)n(CCC(=O)N/N=C/c2c(O)ccc3ccccc23)n1`, the compound was called inactive.

Consider `Cc1ccc(-n2[nH]c(=O)c(-c3ccccn3)c2C)cc1`, for which the call was inactive.

Regarding `Cc1cccc(N(O)C(=O)Nc2cccc(Cl)c2)c1`, the call was inactive.

In the case of `Cn1c(COc2ccccc2)nc2ccccc21`, the call was inactive.

For `COc1ccc(NCc2nc3ccccc3n2C)cc1`, the outcome was inactive.

Consider `CCOC(=O)/C=c1\s/c(=C\c2ccc3cc(OC)ccc3c2)c(=O)n1CC(=O)NCC1CCCO1` (configuration not stated), for which the compound was called inactive.

As to `O=C(COC(=O)CCN1C(=O)/C(=C\C=C\c2ccccc2)SC1=S)Nc1cc(F)ccc1F`, the compound was called inactive.

In the case of `O=C(Nc1ccccn1)c1ccc(Br)s1`, the call was inactive.

For the compound `N=c1n(CC(=O)c2ccc(Br)cc2)c2ccccc2n1Cc1ccccc1`, the result was inactive.

As for `O=C(CCl)N1c2ccccc2SCC1c1ccccc1` (configuration not stated), the result was inactive.

Regarding `COc1ccc(COC(=O)c2n[nH]c3ccccc23)cc1F`, the call was inactive.

In the case of `CC(=O)N(\C=C/C=C/C=C1\Sc2ccccc2C1=O)c1ccccc1`, the call was inactive.

(Values after PubChem BioAssay AID493191 (Broad Institute, 2011).)
